# Results as given in PubChem BioAssay (NCATS).
# Inconclusive results are not listed. Where a call stands in place of a potency, no number is given. Activity calls are given as the source filed them. Unless noted, the call rests on the fitted dose curve; in most records, active means well fitted curve in the direction sought with a large enough effect; inconclusive means small, poorly fitted or top-dose-only effect, or another doubt; inactive means no such curve, though single readings can be large; an effect the other way counts as inactive or inconclusive.
# Legend:
# [1] = P-glycoprotein substrates identified in KB-3-1 adenocarcinoma cell line, qHTS therapeutic library screen (AID 1346986); further: nearly all actives have a fitted effect of over 60% in size;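 further: potency means the concentration at half of the fitted maximal effect; potency is for cytotoxicity meaning loss of cell viability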
# Procedure, shortened: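 Counter-screen: cherry-picked hits retested in the KB pair and in HEK-293 pcDNA/MDR-19 cells ± tariquidar. Primary screen used 72 h CellTiter-Glo viability in KB-3-1 and KB-8-5-11.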
# [2] = P-glycoprotein substrates identified in KB-8-5-11 adenocarcinoma cell line, qHTS therapeutic library screen (AID 1346987); further: nearly all actives have a fitted effect of over 65% in size; further: potency means the concentration at half of the fitted maximal effect
# Procedure, shortened: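 KB-8-5-11: colchicine-selected sub-line of KB-3-1 over-expressing P-gp; assay medium lacked colchicine. 72 h drug exposure at 37 degree C, CellTiter-Glo.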
# [3] = Primary qHTS for inhibitors of nuclear receptor binding SET domain protein 2 (NSD2) in an isogenic RCH-ACV NSD2 p.E1099K mutant (9B) (AID 1645876); further: nearly all actives have a fitted effect of over 70% in size; further: potency means the concentration at half of the fitted maximal effect
# [4] = Primary qHTS for inhibitors of nuclear receptor binding SET domain protein 2 (NSD2) in an RCH-ACV wild type WT cells (2C) (AID 1645877); further: nearly all actives have a fitted effect of over 70% in size; further: potency means the concentration at half of the fitted maximal effect
# [5] = biological target: Glutathione peroxidase 1 (Homo sapiens) (UniProt P07203); assay: Primary qHTS Assay for Inhibitors of Recombinant Selenoprotein Glutathione Peroxidase 1 (GPX1) (AID 1845191); further: nearly all actives have a fitted effect of over 65% in size
# Sequence of Glutathione peroxidase 1 (Homo sapiens) (P07203 whole entry, looked up): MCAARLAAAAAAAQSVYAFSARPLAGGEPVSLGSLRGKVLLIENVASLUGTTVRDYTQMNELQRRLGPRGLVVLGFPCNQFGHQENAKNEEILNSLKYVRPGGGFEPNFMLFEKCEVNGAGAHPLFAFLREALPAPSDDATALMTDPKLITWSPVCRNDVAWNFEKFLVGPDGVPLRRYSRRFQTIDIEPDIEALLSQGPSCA
# Procedure, shortened: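 10 nM GPX1 + cpd, 30 min RT; start w/ 1 mM GSH, 0.5 mM cumene hydroperoxide, 0.5 mM NADPH, 100 nM GR, 0.01% BSA; buffer 50 mM Tris-HCl pH 7.5, 2 mM EDTA, 150 mM NaCl; Fl 340/450, 0 & 15 min.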
# [6] = biological target: Catechol O-methyltransferase (Homo sapiens) (UniProt P21964); assay: Confirmatory Screen for Target Class Profiling of Small Molecule Inhibitors of Methyltransferases (AID 1745852; calls by dose curve; further: potency means the concentration at half of the fitted maximal effect); settings: MTase-Glo luminescence, SAH detection, recombinant enzyme; measured here: COMT max response; stronger effect = lower value
# Sequence of Catechol O-methyltransferase (Homo sapiens) (P21964 whole entry, looked up): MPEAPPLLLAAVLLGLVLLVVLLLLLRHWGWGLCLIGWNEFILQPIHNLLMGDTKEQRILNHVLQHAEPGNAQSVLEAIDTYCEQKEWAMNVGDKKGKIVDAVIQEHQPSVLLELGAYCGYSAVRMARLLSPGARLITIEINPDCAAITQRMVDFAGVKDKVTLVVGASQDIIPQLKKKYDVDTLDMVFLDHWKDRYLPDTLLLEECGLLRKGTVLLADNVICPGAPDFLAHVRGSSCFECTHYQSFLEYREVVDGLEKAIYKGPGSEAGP
# [7] = biological target: Guanidinoacetate N-methyltransferase (Homo sapiens) (UniProt Q14353); assay: as above; settings: activity change, negative = inhibition: at 57.3 µM (top of the series) unless noted
# [8] = biological target: Nicotinamide N-methyltransferase (Homo sapiens) (UniProt P40261); assay: as above; settings: MTase-Glo luminescence, SAH detection, recombinant enzyme; measured here: NNMT max response; stronger effect = lower value
# Sequence of Nicotinamide N-methyltransferase (Homo sapiens) (P40261 whole entry, looked up): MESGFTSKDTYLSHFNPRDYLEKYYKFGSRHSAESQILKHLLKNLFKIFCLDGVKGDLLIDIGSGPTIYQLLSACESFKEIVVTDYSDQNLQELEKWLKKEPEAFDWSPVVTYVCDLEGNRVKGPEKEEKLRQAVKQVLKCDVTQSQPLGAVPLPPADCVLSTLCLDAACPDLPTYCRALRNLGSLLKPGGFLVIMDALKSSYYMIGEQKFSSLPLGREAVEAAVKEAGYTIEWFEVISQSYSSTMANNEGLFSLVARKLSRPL
# [9] = biological target: Phenylethanolamine N-methyltransferase (Homo sapiens) (UniProt P11086); assay: as above; settings: MTase-Glo luminescence, SAH detection, recombinant enzyme; measured here: PNMT max response; stronger effect = lower value
# Sequence of Phenylethanolamine N-methyltransferase (Homo sapiens) (P11086 whole entry, looked up): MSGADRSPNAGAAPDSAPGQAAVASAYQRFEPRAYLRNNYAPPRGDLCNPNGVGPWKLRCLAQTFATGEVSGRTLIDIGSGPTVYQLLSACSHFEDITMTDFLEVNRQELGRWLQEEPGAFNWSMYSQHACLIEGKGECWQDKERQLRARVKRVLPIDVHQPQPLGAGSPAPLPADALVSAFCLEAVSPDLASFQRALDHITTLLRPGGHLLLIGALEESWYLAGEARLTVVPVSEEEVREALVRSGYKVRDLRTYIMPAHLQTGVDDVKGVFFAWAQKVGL
Compound,Potency [1],Potency [2],Potency [3],Potency [4],Potency [5],activity [6],Potency [7],activity [8],activity [9],"activity change, negative = inhibition [7]"
O=C1c2ccccc2-c2c(NCCc3ccccc3)c(=O)[nH]c3cccc1c23,1030 nM (active),1160 nM (active),5170 nM (active),4610 nM (active),inactive,,,,,
CCCCCCCCCCCCCC#CC(=O)[C@@H]1COC(C)(C)N1C(=O)OC(C)(C)C,inactive,inactive,13000 nM (active),16400 nM (active),inactive,,,,,
O=C(Nc1cccc(Nc2nccc(Nc3cccc(C(F)(F)F)c3)n2)c1)C1CC1,5800 nM (active),5800 nM (active),3660 nM (active),2590 nM (active),inactive,,,,,
C[C@@H](Oc1cc(-n2cnc3ccc(OC4CCN(C)CC4)cc32)sc1C(N)=O)c1ccccc1Cl,18.4 nM (active),461 nM (active),41.1 nM (active),58 nM (active),inactive,-96.8%,8570 nM (active),-85.5%,-96.2%,
CN[C@H]1CCN(C(=O)c2ccc(Nc3ncc(F)c(-c4cnc(C)n4C(C)C)n3)cc2)C1,58 nM (active),6510 nM (active),92 nM (active),116 nM (active),inactive,,,,,
Cc1cn([C@H]2C[C@H](O)[C@@H](CO)O2)c(=O)nc1N,inactive,inactive,inactive,inactive,inactive,,,,,
CC/C=C\CC1C(=O)CCC1CC(=O)OC (stereo not drawn),inactive,inactive,inactive,inactive,inactive,,,,,
Cc1cc(C)c(/C=C2\C(=O)Nc3ccc(Cl)cc32)[nH]1,inactive,inactive,inactive,inactive,inactive,,,,,
Cc1ccc(Cl)cc1NC(=O)c1nc[nH]c1C(=O)Nc1nc2ccccc2[nH]1,inactive,inactive,inactive,inactive,inactive,,,,,
Cc1ccc(OCCSc2ncccn2)c(Br)c1,inactive,inactive,inactive,inactive,inactive,,,,,
O=C1Cc2c([nH]c3ccc([N+](=O)[O-])cc23)-c2ccccc2N1,1780 nM (active),2520 nM (active),796 nM (active),632 nM (active),inactive,,,,,
BrC1C(Br)C(Br)C(Br)C(Br)C1Br (stereo not drawn),inactive,inactive,inactive,inactive,inactive,,,,,
COC(=O)c1ccc(=O)c2nc3/c(=C/O)c(O)cc(=O)c3[nH]c12,inactive,inactive,5170 nM (active),13000 nM (active),inactive,-24.9%,,-20%,-28.7%,-20.5%
Cc1cc2ncc(-c3ccccc3)nc2cc1C,inactive,inactive,inactive,inactive,inactive,,,,,
